# Results published in PubChem BioAssay AID1508600 (Functional Genomics Laboratory (NCATS/FGL), 2020).
# Screen size: about 53,000 sequences; about 3,700 (7%) were called active.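 The calls were made as follows: active = gene knockdowns whose robust z-score for IL-1 alpha signal is at least 2 or at most -2, so actives lie on both sides; inactive = the rest.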 Only a selection was taken, and actives are over-represented in it overall.
# Test: Components of the Cytosolic LPS Sensing Pathway: Gene Identification via Genome-wide siRNA Screen;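 also: robust z of the log signal after scaling to non-targeting control siRNA wells of the plate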
# Conditions: RAW264.7 macrophages, IL-1a HTRF, actives lie on both sides, screened at 100 nM (by protocol), cells primed 5 h with Pam3CSK4 first
# Method in brief: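 IL-1a HTRF of supernatants after 24 hour LipidA transfection of Pam3CSK4-primed (5 hours) RAW264.7 cells, 48h post-siRNA transfection (100 nM). Scores: percent of plate negative-control median, then log-based robust z-score.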
row,Sequence,z-score
1,GGAAGAAAACAGCGAUUUGTT against Ppp1r15a,-0.447 (inactive)
2,GCCUGUACAUGACGGAAAGTT against Bag4,0.155 (inactive)
3,GGCAUUAUCUACAUGCACATT against Olfr1287,0.228 (inactive)
4,GGAACAAAGAUUGAGAGAATT against Sltm,-1.62 (inactive)
5,GGCUGCAUCUAUAACAUAATT against Olfr611,-0.767 (inactive)
6,GGAAAUCAAGCCCUACAUCTT against Col4a2,0.152 (inactive)
7,GGGAAUAUGUCUUGUGAUATT against Ddo,0.141 (inactive)
8,CCAGAAUGGCGGGUAUUUGTT against Fbln5,2.14 (active)
9,GGAGACAGAAUCAUAGUUATT against Sh3yl1,0.0505 (inactive)
10,GGCUCUGGCUAAGUACUUGTT against Cenpb,-0.943 (inactive)
11,GGUGUUUGAUAGGUAUCUUTT against Ptpa,-1.12 (inactive)
12,GGUACGAAGUCAAAGUGAATT against Dnmt3l,0.0494 (inactive)
13,CCCUCGUCUGAAAUGGAAATT against Nploc4,-2.02 (active)
14,GGAGCUUAGCCUCUGUAUGTT against Gatd3a,-0.86 (inactive)
15,GGAAUUCAAUGACGUGUACTT against Mapk14,0.493 (inactive)
16,CCCUUCUUCGGGUUUUAACTT against Kcna3,3.08 (active)
17,GGCUGUCCAGACUAGUUCUTT against Lsm14b,-0.317 (inactive)
18,GGAGCACAGAAAACACAAGTT against Ncan,3.41 (active)
19,GCCGUACCGGAUUUUUUUCTT against Smyd3,4 (active)
20,GGGAAUGACUCCACAUUGCTT against Limd1,2.01 (active)
21,GGUUCCUUAAUCACUUUGCTT against Ndufa9,-0.139 (inactive)
22,GGCAUUAAAGACCUGUUAATT against Kpnb1,-0.887 (inactive)

row,Sequence,z-score
1,CCACUGUUACCAUUAUAAUTT against Pramel4,-0.594 (inactive)
2,CGGUCCCAAACGGUCAAGUTT against Tafa2,1.69 (inactive)
3,GCUCCGGAAAGUAAGCAGATT against Tnfrsf26,0.259 (inactive)
4,GGACCACUACAUCAUAUACTT against Lcn4,-1.17 (inactive)
5,GGAAGAAGCAGAAGAACAUTT against Rpl12,2.55 (active)
6,GCAGCAGUGCUUACUUAACTT against Ccdc25,0.212 (inactive)
7,GACAGUGCACGAUCUGAUUTT against Pfn3,0.274 (inactive)
8,GGCCAUUAAUUACUACGAGTT against Ttc21a,0.368 (inactive)
9,GGACCUGAAACACGCCAAUTT against Cdk18,-0.35 (inactive)
10,GCAGCACAGUACUAUCUCGTT against Ttc4,-0.339 (inactive)
11,GCGGGAUUGGUCAUUCCACTT against Mrpl45,2.97 (active)
12,CCACUGAUAACUCGAUUUGTT against Nrp1,-0.228 (inactive)
13,GGUUGGUCACCUAAUCCAGTT against Aldh2,0.523 (inactive)
14,CGACAUUUUACUAAGAGAUTT against Idnk,-0.895 (inactive)
15,GGCAUCUUCCUUUAAAAAGTT against Gar1,-0.708 (inactive)
16,GGAAAACUAACCAAAAUAGTT against F3,1.45 (inactive)
17,GGCAAAGAAGGAGAAAGUATT against Cd209c,-2.06 (active)
18,GGCCAAAGGCAUCAGGCAUTT against Gsto2,-1.7 (inactive)
19,GGAAGUCAUUAUGUGAUCCTT against Nfyb,-0.404 (inactive)
20,CCUCCAGUUCAGAAUUCUATT against Surf4,0.634 (inactive)
21,GGCUUUCUUUGCCAUGACCTT against Copg1,-2.93 (active)
22,CCAUUGAAAUUUCCAUCUGTT against Baalc,0.115 (inactive)

row,Sequence,z-score
1,GGCUUCUAUUGCCAUAAUGTT against Olfr380,0.568 (inactive)
2,GGCUGCAUUACCCAGCUUATT against Olfr853,0.719 (inactive)
3,GGAGAAACAUCAAUUGCACTT against Thbs2,-0.0207 (inactive)
4,GGUGGACAAGAUGAUGGAATT against Gps2,1.92 (inactive)
5,UUCCCACUCUGACUAUUUUTT against Olfr970,-0.0332 (inactive)
6,GGACAACGGAUUUUAGGAGTT against Barhl2,0.44 (inactive)
7,GGAAAGAUUGUACCAGUUGTT against Cmpk1,2.58 (active)
8,CCAAUCCUGAAUAAUGAGATT against Spag17,0.0419 (inactive)
9,GCACAGAGGAUGUACGUUATT against Cstad,-0.665 (inactive)
10,GGAAUUGGGUAGUACAAAATT against Irak1,0.282 (inactive)
11,GGCUUUAAGAAUGUAUCGCTT against Dpp3,-0.751 (inactive)
12,GGCUGAAAGUGAAGAAACGTT against Srp68,-2.11 (active)
13,GGAGACAGAGAAGAUUUGUTT against Mia2,-0.21 (inactive)
14,GGAAAACUCAAAGUGCUGATT against Paqr7,0.512 (inactive)
15,CCAAUAAGUGACCUUUUUUTT against Tmprss11b,-0.989 (inactive)
16,GGAAGCUGAUGGCUAUGACTT against Arc,-0.943 (inactive)
17,GGGUGAACUCGGACAUUGATT against Spata19,-0.754 (inactive)
18,GGACAAAACGUGCAAUAUGTT against Pkdcc,-0.188 (inactive)
19,GGCACCAUAGAUGUUUGAGTT against Cyp4f16,-1.34 (inactive)
20,GGAAGUAUUUGAUCAUGGATT against Smarca5,-0.465 (inactive)
21,GGCCACUUGAGAACAUUCGTT against Nop10,0.331 (inactive)
22,GGAGUUUCAAGAAAAAAGGTT against Map3k21,1.08 (inactive)

row,Sequence,z-score
1,GGACCACUUUUUCAGACUCTT against Ralgapa1,0.945 (inactive)
2,CCCAUUUGCUCUGUGGAUCTT against Tha1,0.289 (inactive)
3,CCUGUGAAGUAUAACAUCGTT against Fam234b,-0.722 (inactive)
4,GGCUGUUUUUGCCGGUAUCTT against Teddm3,1.58 (inactive)
5,GCUGCUCCCUCUAAUAAAATT against Cbr1,-0.913 (inactive)
6,GGAGGCAGCAGUUAUUGUGTT against Ly6a,-0.486 (inactive)
7,GGUUAUCCUCAUUGAUCCGTT against Rpl15,0.0822 (inactive)
8,GGCCUUUGAUGACUUCAUCTT against Cacna1h,0.904 (inactive)
9,GCUCAUCGUGUUCGCUAUATT against Tuft1,-0.235 (inactive)
10,GCUACAAGUGUUGCCUGAATT against Slit1,1.21 (inactive)
11,CGAAUUGAAUUCUACGAACTT against Pmm2,0.252 (inactive)
12,GCACAUACAGAGCUCGUCUTT against Zkscan6,-0.471 (inactive)
13,GGGAAGGAUUAUGUCAAAUTT against Kit,0.328 (inactive)
14,CCAUAUGAUAAGCAUAAGCTT against Zfp449,0.149 (inactive)
15,GGAUUUGAACUCAGAUGUUTT against A430057M04Rik,2.15 (active)
16,GGACCUAUUACCUCAAUGATT against Spatc1l,-2.59 (active)
17,GUCAGAACAAAACCAAAUGTT against E330013P04Rik,-0.152 (inactive)
18,CCAAGUAAGGACUAUAGAGTT against Gpatch2,-1.02 (inactive)
19,CCAUAUUGAAACCUCAUUUTT against Fam126a,-2.33 (active)
20,GGAUGCUGACAACAUAUACTT against Plk3,-0.726 (inactive)
21,GGCAAAUGGGAAGAAUUCCTT against Mep1b,0.228 (inactive)
22,GGGUUUAGAAAGAUGAAUGTT against Tbcel,-0.189 (inactive)

row,Sequence,z-score
1,GGUGAUGACGAAGGAAUCCTT against Zfpm2,-1.51 (inactive)
2,CCCACGAGGGAUAUAUCUGTT against Cd3d,-0.994 (inactive)
3,CCAGAAACUAGCCUACUACTT against Vgll2,0.395 (inactive)
4,GGCUUAAAUGCGUUCUACATT against Slc25a3,0.0986 (inactive)
5,GGGAGCCAAAGUGAGAUUUTT against Azin2,0.736 (inactive)
6,CCGCUUUCGGCAAGUAUGGTT against Rbmxl2,1.64 (inactive)
7,CCCUGCUUGAAUCUCUUCGTT against Tyk2,-0.191 (inactive)
8,CCUCCUUUGGACAACGGGUTT against Cyp7a1,-1.34 (inactive)
9,UUUCAAUCUGUAGCUUUCCTT against Krt86,0.071 (inactive)
10,GCCCUUAAAACAUAACCACTT against Fgf9,0.615 (inactive)
11,GGAAAUUUGUAUCCCGAGUTT against Trp53,-2.14 (active)
12,GCUCUCUGAAAGAGUAUUGTT against Khdrbs2,0.963 (inactive)
13,GGAAGCGUGGAAGUCUACGTT against Kcnj16,0.277 (inactive)
14,GCCAUAAGAUGCUACAGUGTT against Tubb6,1.53 (inactive)
15,GCUAAGACAGAACUCUUCUTT against Nap1l5,3.14 (active)
16,GGGAUCCUCUUGACAUUCCTT against Epdr1,3.87 (active)
17,GGAGAAGGAUGGAGUGUUUTT against Brms1l,1.8 (inactive)
18,CCACGAGGAGCUCAUUUUCTT against Dhfr,0.385 (inactive)
19,GGCAUUGAUCACUGACAGCTT against 9530077C05Rik,0.827 (inactive)
